Data from PubChem BioAssay (EPA / NIEHS).
Several values for one entry are separate records, joined by “and”; a condition that tells them apart may be missing. Equal entries are not always repeated. The source holds several records for some structures; these can differ, active in one and inactive in another. Activity calls are given as the source filed them. Rule for the calls: active = hit-call score of the fitted dose curve at least 0.9, where 1 is the maximum; inactive = score below 0.9.

Legend:
[1] = read-out: flavin-containing dimethylaniline monooxygenases 3 (FMO3), FMO3 (gene 2328); assay: LTEA_HepaRG_FMO3: Life Technologies and Expression Analysis (LTEA) Assay for flavin-containing dimethylaniline monooxygenases 3 (FMO3) using HepaRG (AID 2283453); details: mRNA level, 48 h; actives raise or lower the signal;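 for AC50: differentiated human HepaRG liver cells in serum-free induction medium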
Summary of the method: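 FMO3 transcript quantified by TaqMan qRT-PCR against three housekeeping genes after 48 h chemical exposure of HepaRG cells. Eight-point half-log series, top 100 uM, 0.5% DMSO vehicle; phenobarbital 1mM induction control; up- or down-regulation fitted.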

[2] = read-out: Cytochrome P450 (CYP1A1), CYP1A1 (gene 1543); assay: LTEA_HepaRG_CYP1A1: Life Technologies and Expression Analysis (LTEA) Assay for Cytochrome P450 (CYP1A1) using HepaRG (AID 2283454); details: mRNA level, 48 h; actives raise or lower the signal
Summary of the method: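 Differentiated HepaRG cells in serum-free induction medium were exposed in duplicate for 48 h to eight half-log concentrations up to 100 uM in 0.5% DMSO. CYP1A1 mRNA was quantified by TaqMan qRT-PCR, normalized to ACTB, GAPDH and POLR2A.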

[3] = read-out: CFLAR gene, CFLAR (gene 8837); assay: LTEA_HepaRG_CFLAR: Life Technologies and Expression Analysis (LTEA) Assay for CFLAR gene using HepaRG (AID 2283455); details: mRNA level, 48 h; actives raise or lower the signal
Summary of the method: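 qRT-PCR read-out (Fluidigm/TaqMan) of CFLAR mRNA, normalized to three housekeeping genes, in differentiated human HepaRG cells after 48 h chemical exposure; 8-point half-log series from 100 uM in 0.5% DMSO; bidirectional curve fitting versus DMSO.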

[4] = read-out: Forkhead box O1 (FOXO1), FOXO1 (gene 2308); assay: LTEA_HepaRG_FOXO1: Life Technologies and Expression Analysis (LTEA) Assay for Forkhead box O1 (FOXO1) using HepaRG (AID 2283456); details: mRNA level, 48 h; actives raise or lower the signal
Summary of the method: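 HepaRG, 48 h exposure, 8-pt half-log series from 100 uM in 0.5% DMSO, duplicates; Fluidigm qRT-PCR mRNA, housekeeping-normalised; bidirectional fit vs DMSO baseline.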

[5] = read-out: Forkhead box O3 (FOXO3), FOXO3 (gene 2309); assay: LTEA_HepaRG_FOXO3: Life Technologies and Expression Analysis (LTEA) Assay for Forkhead box O3 (FOXO3) using HepaRG (AID 2283459); details: mRNA level, 48 h; actives raise or lower the signal
Summary of the method: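 qRT-PCR readout of FOXO3 transcript, normalized to three housekeeping genes (ACTB, GAPDH, POLR2A); gain or loss fitted against 0.5% DMSO vehicle. HepaRG cells, 48 h chemical exposure, 8-point half-log series, top 100 uM.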

[6] = read-out: ABC Transporter (ABCB1), ABCB1 (gene 5243); assay: LTEA_HepaRG_ABCB1: Life Technologies and Expression Analysis (LTEA) Assay for ABC Transporter (ABCB1) using HepaRG (AID 2283460); details: mRNA level, 48 h; actives raise or lower the signal
Summary of the method: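 HepaRG, 48 h exposure, 8-pt half-log series from 100 uM, 0.5% DMSO vehicle, duplicates. Readout: ABCB1 transcript by Fluidigm TaqMan qRT-PCR, housekeeping-normalized; bidirectional curve fit vs DMSO baseline.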

[7] = read-out: growth arrest and DNA damage 45 (GADD45B), GADD45B (gene 4616); assay: LTEA_HepaRG_GADD45B: Life Technologies and Expression Analysis (LTEA) Assay for growth arrest and DNA damage 45 (GADD45B) using HepaRG (AID 2283461); details: mRNA level, 48 h; actives raise or lower the signal
Summary of the method: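 Differentiated HepaRG cells, plated 48 h then switched to serum-free induction medium, were exposed 48 h in duplicate to eight half-log concentrations from 100 uM in 0.5% DMSO; mRNA quantified by qRT-PCR, normalized to ACTB/GAPDH/POLR2A, bidirectional fit versus DMSO.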

[8] = read-out: ABC Transporter (ABCC3), ABCC3 (gene 8714); assay: LTEA_HepaRG_ABCC3: Life Technologies and Expression Analysis (LTEA) Assay for ABC Transporter (ABCC3) using HepaRG (AID 2283462); details: mRNA level, 48 h; actives raise or lower the signal
Summary of the method: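 HepaRG cells in serum-free induction medium were exposed for 48 h in duplicate to 8-point half-log concentrations topping at 100 uM in 0.5% DMSO. ABCC3 mRNA was measured by qRT-PCR normalized to ACTB, GAPDH and POLR2A, with bidirectional fitting versus DMSO.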

[9] = read-out: growth arrest and DNA damage 45 (GADD45A), GADD45A (gene 1647); assay: LTEA_HepaRG_GADD45A: Life Technologies and Expression Analysis (LTEA) Assay for growth arrest and DNA damage 45 (GADD45A) using HepaRG (AID 2283458); details: mRNA level, 48 h; actives raise or lower the signal
Summary of the method: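 GADD45A expression was measured by TaqMan qRT-PCR against three housekeeping genes (ACTB, GAPDH, POLR2A) after 48 h treatment of HepaRG cells. Eight-point half-log series up to 100 uM in 0.5% DMSO, run in duplicate.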

[10] = CEETOX_H295R_TESTO: CeeTox H295R High-throughput Steroidogenesis Assay for Testosterone (TESTO) (AID 2283457); details: actives raise or lower the signal
Summary of the method: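 H295R human adrenal cells in DMEM/F12 with ITS+ and Nu-Serum, exposed to chemicals for 48 h. Testosterone in medium measured by MTBE extraction, reverse-phase HPLC-MS/MS; bidirectional fit versus DMSO baseline. MTT viability checked in same wells.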

Measured: AC50

CON(C)C(=O)Nc1ccc(Cl)c(Cl)c1
active: [1] 50 µM | [2] 72.7 µM | [5] 13.4 µM
not listed: [9] | [10]
inactive: all other assays above

CO/C=C(/C(=O)OC)c1ccccc1Oc1cc(Oc2ccccc2C#N)ncn1
inactive: [3] | [5] | [6] | [8]
active: [1] 79.3 µM and 78.7 µM and 76.5 µM | [2] 27 µM and 25.2 µM and 19 µM | [3] 30.5 µM | [4] 77.3 µM and 70.5 µM and 71.8 µM | [9] 87.3 µM and 74.6 µM and 95.4 µM | [6] 23.5 µM | [7] 94.1 µM and 82.7 µM and 84.7 µM | [8] 22.1 µM and 26.1 µM

CC(C)C1(C)N=C(c2nc3ccccc3cc2C(=O)O)NC1=O (stereo not given)
active: [2] 34.6 µM
not listed: [10]
inactive: all other assays above

CCOC(=O)CC(SP(=S)(OC)OC)C(=O)OCC (stereo not given)
active: [2] 22.8 µM
not listed: [9]
inactive: all other assays above

CC(C)Oc1cc(-n2nc(C(C)(C)C)oc2=O)c(Cl)cc1Cl
active: [1] 61.5 µM | [2] 13.2 µM | [6] 1.25 µM | [7] 4.73 µM
not listed: [9]
inactive: all other assays above

COc1nc(NC(C)C)nc(NC(C)C)n1
active: [2] 36 µM | [6] 9.31 µM
not listed: [10]
inactive: all other assays above

CCNc1nc(Cl)nc(NC(C)C)n1
active: [2] 40.5 µM | [6] 21.2 µM
not listed: [10]
inactive: all other assays above

O=C(O)c1nc(Cl)ccc1Cl
inactive: [1] | [2] | [3] | [4] | [5] | [6] | [7] | [8]
active: [2] 50 µM

Cc1ccc(-c2c(Cl)nc(C#N)n2S(=O)(=O)N(C)C)cc1
inactive: [6]
active: [1] 19.5 µM | [2] 3.53 µM | [3] 7.21 µM | [4] 50 µM | [9] 22.5 µM | [5] 3.64 µM | [7] 8.98 µM | [8] 7.3 µM

COc1cnc(OC)n2nc(NS(=O)(=O)c3c(OCC(F)F)cccc3C(F)(F)F)nc12
active: [2] 32.8 µM | [6] 23.3 µM
not listed: [10]
inactive: all other assays above

Fc1ccc(Oc2ccnc3cc(Cl)cc(Cl)c23)cc1
active: [1] 85.8 µM | [2] 24 µM
not listed: [10]
inactive: all other assays above

Cc1cc(Cl)ccc1OCC(=O)O
active: [2] 50 µM
not listed: [9]
inactive: all other assays above

COC(=O)C(C)Oc1ccc(Oc2ccc(Cl)cc2Cl)cc1 (stereo not given)
active: [2] 38.3 µM | [4] 13.7 µM
not listed: [9] | [10]
inactive: all other assays above

CCNc1nc(Cl)nc(NCC)n1
active: [2] 21.4 µM
not listed: [9] | [10]
inactive: all other assays above

CCON=C(CC)C1=C(O)CC(c2c(C)cc(C)cc2C)CC1=O (stereo not given)
active: [6] 50 µM
not listed: [9]
inactive: all other assays above

COC(=O)C=C(C)OP(=O)(OC)OC
not listed: [9] | [10]
inactive: all other assays above

CCCCNC(=O)n1c(NC(=O)OC)nc2ccccc21
active: [2] 26.1 µM
not listed: [9]
inactive: all other assays above

CC1=C(C(=O)Nc2ccccc2)SCCO1
active: [1] 50 µM | [2] 89.9 µM | [3] 50 µM | [5] 50 µM | [7] 50 µM
inactive: [4] | [10] | [9] | [6] | [8]

CN(C)C(=S)SSC(=S)N(C)C
not listed: [10]
inactive: all other assays above

O=C(O)COc1nc(Cl)c(Cl)cc1Cl
active: [2] 51 µM
not listed: [10]
inactive: all other assays above

CC(C)(C)c1ccc(CSc2cnn(C(C)(C)C)c(=O)c2Cl)cc1
active: [1] 2.68 µM | [2] 14.2 µM | [4] 2.12 µM | [9] 1.99 µM | [5] 1.49 µM | [6] 4.66 µM
inactive: [3] | [7] | [8]

CCCC1COC(Cn2cncn2)(c2ccc(Cl)cc2Cl)O1 (stereo not given)
inactive: [10] | [5] | [6] | [7]
active: [1] 34.6 µM | [2] 40 µM | [3] 77.7 µM | [4] 76.1 µM | [8] 12.2 µM

CCCN(CCC)c1c([N+](=O)[O-])cc(S(N)(=O)=O)cc1[N+](=O)[O-]
active: [1] 95.4 µM and 77.8 µM and 76.4 µM | [2] 11.5 µM and 50 µM and 35.1 µM | [3] 75.8 µM and 76.8 µM | [4] 90.2 µM | [5] 93.9 µM and 76.9 µM | [6] 89.8 µM and 84.8 µM and 82.3 µM | [7] 93.5 µM and 93.2 µM | [8] 93.6 µM and 74.3 µM and 90.4 µM
inactive: [3] | [4] | [5] | [7]

N#CC(CCc1ccc(Cl)cc1)(Cn1cncn1)c1ccccc1 (stereo not given)
active: [1] 72.9 µM | [2] 9.8 µM | [4] 77.8 µM | [9] 74.7 µM | [8] 12.5 µM
inactive: [3] | [10] | [5] | [6] | [7]
